# Experimental data as given in ChEMBL document CHEMBL1961873, “Compounds: GSK PKIS; Assays: Nanosyn kinase panel” (2012).
# Biological target: Serine/threonine-protein kinase PAK 5 (Homo sapiens) (UniProt Q9P286)
# Settings: at 1 µM
# Serine/threonine-protein kinase PAK 5 (Homo sapiens), sequence (Q9P286 whole entry, looked up): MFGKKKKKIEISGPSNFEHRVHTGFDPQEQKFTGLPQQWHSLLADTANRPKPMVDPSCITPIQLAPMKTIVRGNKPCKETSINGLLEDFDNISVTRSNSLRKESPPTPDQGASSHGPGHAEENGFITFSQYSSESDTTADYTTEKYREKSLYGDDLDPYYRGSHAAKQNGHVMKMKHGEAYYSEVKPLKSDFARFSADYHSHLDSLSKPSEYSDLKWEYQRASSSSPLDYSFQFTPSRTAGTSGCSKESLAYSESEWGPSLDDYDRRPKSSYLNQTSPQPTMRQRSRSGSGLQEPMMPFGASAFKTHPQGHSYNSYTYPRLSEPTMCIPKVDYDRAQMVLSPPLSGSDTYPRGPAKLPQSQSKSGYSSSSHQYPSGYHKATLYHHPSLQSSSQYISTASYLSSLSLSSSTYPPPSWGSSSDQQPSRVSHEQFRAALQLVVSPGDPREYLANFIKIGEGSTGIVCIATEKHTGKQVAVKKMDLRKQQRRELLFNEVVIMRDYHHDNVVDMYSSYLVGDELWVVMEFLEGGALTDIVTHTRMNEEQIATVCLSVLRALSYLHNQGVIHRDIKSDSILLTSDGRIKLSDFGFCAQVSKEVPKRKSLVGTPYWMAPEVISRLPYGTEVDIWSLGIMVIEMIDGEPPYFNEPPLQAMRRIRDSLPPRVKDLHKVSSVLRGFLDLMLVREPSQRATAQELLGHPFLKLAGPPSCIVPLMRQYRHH
row,Structure (SMILES),inhibition [%]
1,NS(=O)(=O)c1ccc(N/C=C2\C(=O)Nc3ccc4ncsc4c32)cc1,4.51
2,CCn1c(-c2nonc2N)nc2c(C#CCN)ncc(OCCCN)c21,3.52
3,COc1cc(C=NNc2ncnc3c2cnn3Cc2ccccc2)ccc1O,-5.56
4,Fc1ccc(-c2ncn(C3CCNCC3)c2-c2ccnc(Oc3ccccc3)n2)cc1,2.03
5,COc1cccc(COc2cc(-n3cnc4ccccc43)sc2C(N)=O)c1,-5.64
6,Nc1nonc1-c1nc2cnccc2n1C1CCCCC1,-4.63
7,COc1cc2c(cc1Nc1nc(Nc3ccsc3C(N)=O)c3cc[nH]c3n1)N(C(=O)CN(C)C)CCC2,-3.49
8,NS(=O)(=O)c1ccc(-c2ccc3c(NC(=O)C4CC4)n[nH]c3c2)cc1,2.99
9,COc1cccc(-n2ncc3c(N/N=C/c4ccncc4)ncnc32)c1,6.09
10,Cc1cc(-c2ccco2)cc(C)c1/C=C/c1cncc(-c2nn[nH]n2)c1,-2.25
11,CCn1c(-c2nonc2N)nc2c(C#CC(C)(C)O)ncc(OCC3CCNCC3)c21,76
12,NC(=O)c1sc(-n2cnc3cc(C(F)(F)F)ccc32)cc1OCc1ccccc1Br,0.39
13,CCn1c(-c2nonc2N)nc2c(C#CC(C)(C)O)nc(O[C@@H](CN)c3ccccc3)cc21,62.2
14,CCn1c(-c2nonc2N)nc2c(C#CC(C)(C)O)ncc(OC[C@@H]3CCCN3)c21,49.8
